FMDV FLuc: Primary qHTS Assay for Foot and Mouth Disease Virus Antivirals against NCGC Sytravon and CBC Compound Libraries: Firefly Luciferase Signal; FMDV antiviral cell assay, firefly luciferase signal; Potency, µM (top dose mostly 57.5 µM), inactives show top-dose activity change, negative = inhibition, actives largely listed as inhibitors; hit rate 0.23% among 120,000; AID 1745856, 2022; also: nearly all actives have a fitted effect of over 60% in size
FMDV RLuc: Primary qHTS Assay for Foot and Mouth Disease Virus Antivirals against NCGC Sytravon and CBC Compound Libraries: Renilla Luciferase Signal. Potency, µM (series often up to 57.5 µM), for the others: at the highest dose activity change, negative = inhibition, actives largely listed as inhibitors. hit rate 0.32% among 120,000. FMDV replicon cells, Renilla luciferase signal. AID 1745857, 2022; also: nearly all actives have a fitted effect of over 55% in size
Starred values were filed as active, the others as inactive; ! = repeats disagree; [ ] = another dose, or the depositor's remark. Hits are enriched below; roughly 0.51% of the tested compounds scored in any of these assays. Calls follow the shape of the full dose curve. % is scaled to controls: 0 for no effect and ±100 for the full control effect; potency is read from the fitted curve at half-maximal effect.

What do the screens show for `COc1cc(OC)c(NC(=O)CCc2c(C)nc3cc(-c4ccccc4OC)nn3c2C)cc1Cl`?
FMDV FLuc: -19%; FMDV RLuc: 4%

Results for CCCCCCCCCCCCCC[N+](C)(C)Cc1ccccc1 ?
FMDV FLuc: inconclusive; FMDV RLuc: 25µM*

What do the screens show for `COc1ccc(COC(=O)C2=C(C)NC3=C(C(=O)CCC3)C2c2cccc(OC)c2OC)cc1` (stereo not given)?
FMDV FLuc: -7%; FMDV RLuc: 17%

How did O=C(Nc1nc(-c2cc3ccccc3oc2=O)cs1)c1ccc(Cl)cc1 do in these assays?
FMDV FLuc: -6%; FMDV RLuc: -12%

How did COc1cc(C2C3=C(CCCC3=O)Nc3c(C#N)cnn32)cc(OC)c1O (stereo not given) do in these assays?
FMDV FLuc: -6%; FMDV RLuc: -11%

What do the screens show for `O=S1(=O)C=CC2ON=C(c3c(Cl)cccc3Cl)C21` (stereo not given)?
FMDV FLuc: inconclusive; FMDV RLuc: 32µM*

What do the screens show for `Cc1ccc(Cl)cc1-n1ncc2c(N3CCN(Cc4ccccc4)CC3)ncnc21`?
FMDV FLuc: 22µM*; FMDV RLuc: 35µM*

What do the screens show for `N#Cc1nc(-c2ccco2)oc1N1CCN(C(=O)CNC(c2ccccc2)c2ccccc2)CC1`?
FMDV FLuc: inconclusive; FMDV RLuc: 10µM*

What do the screens show for `O=C(O)c1ccccc1C(=O)/C=C/c1ccc(Cl)cc1`?
FMDV FLuc: 57%; FMDV RLuc: 28µM*

Results for CN(C)C(=O)CN1CCN(C(C(=O)O)c2c[nH]c3ccccc23)CC1 (stereo not given) ?
FMDV FLuc: -1%; FMDV RLuc: -3%

Results for COCCn1cnc2c1c(=O)n(CC(=O)Nc1ccc3c(c1)OCO3)c(=O)n2Cc1ccccc1 ?
FMDV FLuc: -4%; FMDV RLuc: -3%

Results for CCCN(CCC)S(=O)(=O)NCc1ccnc(N2CCN(c3ccc(F)cc3)CC2)c1 ?
FMDV FLuc: -29%; FMDV RLuc: -13%

What do the screens show for `Cc1ccc(N2C(=O)CSC23C(=O)N(CC(=O)Nc2ccc(C(C)C)cc2)c2ccccc23)cc1C` (stereo not given)?
FMDV FLuc: inconclusive; FMDV RLuc: -27%

What do the screens show for `NC(N)=NCCCN1CCCC1`?
FMDV FLuc: -11%; FMDV RLuc: inconclusive

What do the screens show for `O=C(O)c1ccc(NC(=O)c2cc(-c3ccco3)nc3ccccc23)cc1`?
FMDV FLuc: 27%; FMDV RLuc: -8%

Results for CC(C)CCNc1nc2c(c(=O)n(C)c(=O)n2C)n1Cc1ccc(Cl)cc1 ?
FMDV FLuc: -1%; FMDV RLuc: -9%

Results for CCc1ccccc1Nc1nc(-c2c(C)nc3sccn23)cs1 ?
FMDV FLuc: -25%; FMDV RLuc: inconclusive

How did Cc1cccc(N2CCN(C(=O)CCCCn3c(=O)[nH]c4ccsc4c3=O)CC2)c1C do in these assays?
FMDV FLuc: 14µM*; FMDV RLuc: -28%

How did CN(Cc1ccccc1Br)c1cc(C(=O)N2CCOCC2)c2ccccc2n1 do in these assays?
FMDV FLuc: -11%; FMDV RLuc: 56%

What do the screens show for `Cc1c(C)c2ccc(OCC(=O)NCCc3ccc(S(N)(=O)=O)cc3)cc2oc1=O`?
FMDV FLuc: 3%; FMDV RLuc: 0%

Results for CCCCN(CC)C(=O)C1CCCN(c2ncnc3onc(C)c23)C1 (stereo not given) ?
FMDV FLuc: -28%; FMDV RLuc: inconclusive

What do the screens show for `COc1ccc(C)cc1NC(=O)Cn1c(=O)oc2cc(S(=O)(=O)N3CCCCCC3)ccc21`?
FMDV FLuc: -22%; FMDV RLuc: 3%

What do the screens show for `COc1ccc(CCNc2oc(-c3ccc(OC)cc3)nc2C#N)cc1`?
FMDV FLuc: 18%; FMDV RLuc: 16%

Results for COc1ccc(-c2cc(C(F)(F)F)nc(NCc3ccccc3)n2)cc1 ?
FMDV FLuc: inconclusive; FMDV RLuc: 4µM*

How did FC(F)(F)c1ccccc1N/N=C/c1ccccc1Br do in these assays?
FMDV FLuc: 134%; FMDV RLuc: 5%

What do the screens show for `O=C1CC(c2ccc(Cl)cc2)CC2=C1C=Nc1ccccc1N2` (stereo not given)?
FMDV FLuc: 0%; FMDV RLuc: -9%

How did Cc1ccc(C(C)C)c(OCC(O)Cn2cnc3c2c(=O)n(C)c(=O)n3C)c1 (stereo not given) do in these assays?
FMDV FLuc: 25µM*; FMDV RLuc: 25µM*

Results for O=C1CCCC2=C1C(c1ccc(Cl)c(Cl)c1)c1c([nH]n(-c3ccccc3)c1=O)N2 (stereo not given) ?
FMDV FLuc: 22%; FMDV RLuc: 262%

How did c1ccc(CNc2nc(Nc3ccccc3)nc3ccccc23)cc1 do in these assays?
FMDV FLuc: inconclusive; FMDV RLuc: 13µM*

Results for CCCNc1ncnc2onc(C)c12 ?
FMDV FLuc: 11%; FMDV RLuc: -5%

What do the screens show for `COc1cc(CN(C(=O)COc2ccc(Br)cc2)c2ccccn2)cc(OC)c1OC`?
FMDV FLuc: -42%; FMDV RLuc: 22µM*

How did Cc1cccc(C(C)C)c1NC(=O)c1ccc2c(c1)CCC2 do in these assays?
FMDV FLuc: 28%; FMDV RLuc: 9%

Results for CCOCN(C(=O)Cn1c(C)nc2ccccc21)c1c(C)cccc1CC ?
FMDV FLuc: -5%; FMDV RLuc: -5%

Results for Cc1ccc(-n2nc(CO)c(C(=O)NCC(c3ccccc3)c3ccccc3)n2)cc1 ?
FMDV FLuc: -22%; FMDV RLuc: -12%

How did CC(C)c1ccc(NC(=O)c2ccc(F)c(S(=O)(=O)N3CCc4ccccc43)c2)cc1 do in these assays?
FMDV FLuc: inconclusive; FMDV RLuc: -1%

What do the screens show for `COc1ccc(OC)c(NC(=O)COC(=O)c2cc(S(=O)(=O)N3CCOCC3)ccc2F)c1`?
FMDV FLuc: -3%; FMDV RLuc: -7%

What do the screens show for `CC(C)c1ccccc1NC(=O)/C=C/c1c(F)cccc1Cl`?
FMDV FLuc: 0%; FMDV RLuc: 16%

What do the screens show for `COc1ccc(CN2CCc3c(c(=O)n4ncc(C(=O)N5CCN(c6ccccc6OC)CC5)c4n3C)C2)cc1`?
FMDV FLuc: 2.8µM*; FMDV RLuc: 1.8µM*

Results for CCOc1ccc(C(=O)Nc2ccc3nc(SCC(=O)N(C)c4ccccc4)sc3c2)cc1 ?
FMDV FLuc: 7.9µM*; FMDV RLuc: inconclusive

What do the screens show for `COc1ccc(/C=C(/CCCC(=O)O)c2nc3ccccc3s2)cc1C`?
FMDV FLuc: inconclusive; FMDV RLuc: 51%

What do the screens show for `COc1cc(CNC(=O)c2nccnc2N)ccc1OCc1ccncc1`?
FMDV FLuc: 22µM*; FMDV RLuc: 10µM*

What do the screens show for `Cc1cccc(-c2noc(-c3ccc(N4CCCC4)c([N+](=O)[O-])c3)n2)c1`?
FMDV FLuc: 8.9µM*; FMDV RLuc: 7%

How did Clc1ccc(-c2ccc(CNCC3CCNCC3)o2)c(Cl)c1 do in these assays?
FMDV FLuc: inconclusive; FMDV RLuc: 28µM*

Results for COCCN(C(=O)c1cc(-c2ccco2)nc2ccccc12)c1c(N)n(CC(C)C)c(=O)[nH]c1=O ?
FMDV FLuc: -4%; FMDV RLuc: -8%

What do the screens show for `Cc1nc2ccc(S(=O)(=O)N(CC(=O)N3CCCC3)Cc3ccccc3)cc2s1`?
FMDV FLuc: 5%; FMDV RLuc: 98%

Results for Cc1cc(C)cc(C(=O)c2c(-c3ccccc3)cc3ccccn23)c1 ?
FMDV FLuc: 0%; FMDV RLuc: 40%

How did COC(=O)C1(NC(=O)c2cc(Cl)ccc2Cl)CCCCCC1 do in these assays?
FMDV FLuc: -11%; FMDV RLuc: -5%

What do the screens show for `Cc1cccc(OCC(=O)Nc2cc(-c3nn(C)c(=O)c4ccccc34)ccc2N2CCCCC2)c1`?
FMDV FLuc: 13%; FMDV RLuc: 3%

What do the screens show for `COc1ccc(NC(=O)CSc2nc3nc(C)cc(C)n3n2)cc1`?
FMDV FLuc: 9%; FMDV RLuc: -17%

How did CCCc1nc(Cn2cnc3c2c(=O)n(C)c(=O)n3C)cs1 do in these assays?
FMDV FLuc: 10µM*; FMDV RLuc: 10µM*

Assay outcomes deposited in PubChem BioAssay by National Center for Advancing Translational Sciences (NCATS).
